The target of experiment [1] is human Dopamine Transporter (DAT), SLC6A3 (gene 6531) (UniProt Q01959). As to the kind of experiment: NVS_TR_hDAT: NovaScreen (NVS) Transporter Assay for human Dopamine Transporter (DAT) (AID 2283374).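 Note: activity means loss of bound radioligand signal relative to DMSO.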 A digest of the protocol:
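Test chemicals were first screened in duplicate at 25 uM, with actives retested as concentration series. Displacement of a specific radioligand from cell-free human dopamine transporter was measured after 1 h by filtration and scintillation counting.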

Experiment [2] addresses Estrogen receptor beta (Homo sapiens) (UniProt Q92731). As to the kind of experiment: OT_ER_ERbERb_1440: Odyssey Thera (OT) 24-hour HEK293T Protein-Complementation Assay for Estrogen Receptor-beta/-beta Homodimer (AID 2283380).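 Note: fluorescence gain from ER beta LBD homodimer complementation read by laser scanning cytometry; scored as signal increase over DMSO baseline for both agonists and antagonists.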 A digest of the protocol:
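Fluorescence increase, nuclear for agonists or whole-cell for antagonists, relative to DMSO vehicle, quantified by laser scanning cytometer after fixation and Draq5 staining. Readout from 24 h treatment of HEK293T cells carrying complementation-paired ER beta LBD (aa 310-547).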

For experiment [3], the target named is Estrogen receptor (Homo sapiens) (UniProt P03372). As to the kind of experiment: OT_ERa_GFPERaERE_0480: Odyssey Thera (OT) 8-hour HeLa Transcription Induction Assay for Estrogen Receptor (AID 2283381; active = hit-call score of the fitted dose curve at least 0.9, where 1 is the maximum; inactive = score below 0.9). A digest of the protocol: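 HeLa cells dosed with compound and imaged by fluorescence microscopy at 8 h; GFP induction from an ERE reporter quantified by high-content image analysis and fitted as gain of signal against DMSO baseline.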

Experiment [4] has the same target. As to the kind of experiment: OT_ERa_GFPERaERE_0120: Odyssey Thera (OT) 2-hour HeLa Transcription Induction Assay for Estrogen Receptor (AID 2283382). In outline: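 HeLa cells were dosed with test chemical and read 2 hours later for GFP-ERα/ERE-linked fluorescent protein induction by fluorescence microscopy. Gain-of-signal was fitted relative to DMSO baseline, quantified by high content image analysis.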

Experiment [5] concerns the target Retinoic acid receptor RXR-alpha (Homo sapiens) (UniProt P19793). As to the kind of experiment: OT_NURR1_NURR1RXRa_0480: Odyssey Thera (OT) 8-hour HEK293T Protein Complementation Assay for Nurr1/retinoid X receptor (RXR) (AID 2283385). In outline:
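HEK293T cells expressing Nurr1 and RXRα fused to reporter fragments were dosed with compound for 8 hours. Complex formation was read as fluorescence intensity and analysed as gain of signal against DMSO as baseline.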

For experiment [6] the target is unchanged. As to the kind of experiment: OT_NURR1_NURR1RXRa_1440: Odyssey Thera (OT) 24-hour HEK293T Protein Complementation Assay for Nurr1/retinoid X receptor (RXR) (AID 2283386). In outline: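 HEK293T cells were dosed with compound and read 24 h later by fluorescence intensity in a protein-fragment complementation format, where Nurr1–RXRα interaction reconstitutes a split reporter. Activity was fitted as gain of signal relative to DMSO baseline.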

Experiment [7] deals with Peroxisome proliferator-activated receptor gamma (Homo sapiens) (UniProt P37231). As to the kind of experiment: OT_PPARg_PPARgSRC1_0480: Odyssey Thera (OT) 8-hour Protein-Complementation Assay for Peroxisome Proliferator-activated Receptor Gamma / SRC-1 Co-activator (AID 2283387). In outline:
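Split-YFP (IFP1/IFP2) PPARg/SRC-1 reporter, HEK293T, 37 °C, 5% CO2; 8 h compound; formaldehyde fix + Draq5; high-content imaging, N/C ratio, ≥350 cells/image, positive direction vs DMSO.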

Experiment [8] has the same target. As to the kind of experiment: OT_PPARg_PPARgSRC1_1440: Odyssey Thera (OT) 24-hour Protein-Complementation Assay for Peroxisome Proliferator-activated Receptor Gamma/ SRC-1 Co-activator (AID 2283388). A digest of the protocol:
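HEK293T cells transiently transfected with PPARg and SRC-1 fused via (Gly4Ser)2 linker to split Venus YFP fragments (IFP1/IFP2) were dosed 24 h; fixed, Draq5-stained, imaged at 488/635 nm; nuclear/cytoplasmic fluorescence ratio scored versus DMSO baseline, gain-of-signal.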

For experiment [9], the target named is rat Serotonin Transporter (SERT), Slc6a4 (gene 25553) (UniProt P31652). As to the kind of experiment: NVS_TR_rSERT: NovaScreen (NVS) Transporter Assay for rat Serotonin Transporter (SERT) (AID 2283375). A digest of the protocol: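 Rat forebrain membranes were incubated with test chemical for 1 hour; radioligand binding to SERT was measured by filter-based scintillation counting. Primary screen ran in duplicate at 25 uM, with actives followed up in concentration series; DMSO served as negative control.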

Experiment [10] deals with Norway rat Vesicular Monoamine Transporter (VMAT2), neurotransmitter transporter, Slc18a2 (gene 25549) (UniProt Q01827). As to the kind of experiment: NVS_TR_rVMAT2: NovaScreen (NVS) Transporter Assay for Norway rat Vesicular Monoamine Transporter (VMAT2), neurotransmitter transporter (AID 2283376).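 Note: actives lower the bound radioligand signal below the DMSO level.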 In outline:
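Tissue: rat forebrain extract. Format: competitive radioligand binding, cell-free. Timepoint: 1 h. Readout: filter radiodetection/scintillation. Screen: 25 uM in duplicate, then concentration series for actives. Baseline: DMSO.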

The target in experiment [11] is Bile acid receptor (Homo sapiens) (UniProt Q96RI1). As to the kind of experiment: OT_FXR_FXRSRC1_1440: Odyssey Thera (OT) 24-hour HEK293T Protein-Complementation Assay for Farnesoid X receptor/SRC-1 Co-activator (AID 2283384). In outline: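 HEK293T cells were dosed with compound and read 24 h later by fluorescence intensity from protein-fragment complementation reporting FXR/SRC-1 co-activator interaction. Gain of signal was fitted relative to DMSO negative control as baseline.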

A short description of experiment [12]: CEETOX_H295R_11DCORT: CeeTox H295R High-throughput Steroidogenesis Assay for 11-Deoxycortisol (11DCORT) (AID 2283432; active = hit-call score of the fitted dose curve at least 0.9, where 1 is the maximum; inactive = score below 0.9;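 for AC50: 11-deoxycortisol secreted into the medium measured by LC-MS/MS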). The settings on record: actives raise or lower the signal. A digest of the protocol: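 Steroidogenesis in human H295R cells: 48 h chemical exposure after forskolin priming, 11-deoxycortisol measured by LC-MS/MS.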
The nature of experiment [13]: CEETOX_H295R_OHPREG: CeeTox H295R High-throughput Steroidogenesis Assay for OH-Pregnenolone (OHPREG) (AID 2283434; active = hit-call score of the fitted dose curve at least 0.9, where 1 is the maximum; inactive = score below 0.9). The settings on record: actives raise or lower the signal. In outline:
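Hormone levels in spent medium were measured by tandem mass spectrometry following liquid-liquid extraction. Cells (H295R) had been forskolin-stimulated (10 uM, 48 h) before a 48 h chemical exposure at 0.1% DMSO, with activity fitted in both directions against DMSO.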

The nature of experiment [14]: CEETOX_H295R_OHPROG: CeeTox H295R High-throughput Steroidogenesis Assay for OH-Progesterone (OHPROG) (AID 2283435; active = hit-call score of the fitted dose curve at least 0.9, where 1 is the maximum; inactive = score below 0.9). The settings on record: actives raise or lower the signal. In outline: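 H295R human adrenal cells were prestimulated 48 h with 10 uM forskolin, then exposed 48 h to test chemical (0.1% DMSO final). 17alpha-hydroxyprogesterone in medium was measured by HPLC-MS/MS after MTBE extraction; bidirectional fitting vs DMSO.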

Experiment [15] can be described thus: CEETOX_H295R_CORTIC: CeeTox H295R High-throughput Steroidogenesis Assay for Corticosterone (CORTIC) (AID 2283437; active = hit-call score of the fitted dose curve at least 0.9, where 1 is the maximum; inactive = score below 0.9;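 note: corticosterone secreted into medium quantified by mass spectrometry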). The settings on record: actives raise or lower the signal. A digest of the protocol:
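Corticosterone secreted into medium is measured by reverse-phase HPLC with tandem MS following liquid-liquid extraction. Cells are forskolin-stimulated (10 uM, 48 h) before 48 h test exposure; activity fitted in both directions against DMSO.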

For experiment [16], the target named is Agonist Androgen Response Element (ARE), AR (gene 367) (UniProt P10275). As to the kind of experiment: OT_AR_ARELUC_AG_1440: Odyssey Thera (OT) 24-hour CHO-K1 Luciferase Assay for Agonist Androgen Response Element (ARE) (AID 2283379). In outline: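 Agonist mode, 24 h exposure in CHO-K1 ARE-luciferase cells; values reflect luminescence induction over vehicle.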

For experiment [17], the target named is Bile acid receptor (Homo sapiens) (UniProt Q96RI1). As to the kind of experiment: OT_FXR_FXRSRC1_0480: Odyssey Thera (OT) 8-hour HEK293T Protein-Complementation Assay for Farnesoid X receptor/SRC-1 Co-activator (AID 2283383). In outline:
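HEK293T cells expressing FXR and SRC-1 fused to reporter fragments were dosed with compound for 8 h; fluorescence from the reconstituted reporter marked co-activator recruitment. Gain of signal was fitted against the DMSO baseline.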

Experiment [18] can be described thus: CEETOX_H295R_ANDR: CeeTox H295R High-throughput Steroidogenesis Assay for Androstenedione (ANDR) (AID 2283436; active = hit-call score of the fitted dose curve at least 0.9, where 1 is the maximum; inactive = score below 0.9). The settings on record: actives raise or lower the signal. In outline: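 Read-out is androstenedione secreted into medium, measured by tandem mass spectrometry after liquid-liquid extraction. Cells were H295R, dosed for 48 h per modified OECD 456; activity fitted in both directions relative to DMSO.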

One may read the AC50 as the midpoint of the concentration-response curve, whichever way the signal moves.

Molecules are shown by their SMILES. Several values for one entry are separate records, joined by “and”; a condition that tells them apart may be missing. Equal entries are not always repeated. Inconclusive results are not listed. Some structures have more than one record in an assay (separate samples or runs), and their calls can disagree. Activity calls are given as the source filed them. Rule for the calls, unless noted: active = hit-call score of the fitted dose curve at least 0.9, where 1 is the maximum; inconclusive = response in the unintended direction; inactive = score below 0.9.

Chain of Retinoic acid receptor RXR-alpha (Homo sapiens) (P19793 whole entry, looked up, the tested form may be a part): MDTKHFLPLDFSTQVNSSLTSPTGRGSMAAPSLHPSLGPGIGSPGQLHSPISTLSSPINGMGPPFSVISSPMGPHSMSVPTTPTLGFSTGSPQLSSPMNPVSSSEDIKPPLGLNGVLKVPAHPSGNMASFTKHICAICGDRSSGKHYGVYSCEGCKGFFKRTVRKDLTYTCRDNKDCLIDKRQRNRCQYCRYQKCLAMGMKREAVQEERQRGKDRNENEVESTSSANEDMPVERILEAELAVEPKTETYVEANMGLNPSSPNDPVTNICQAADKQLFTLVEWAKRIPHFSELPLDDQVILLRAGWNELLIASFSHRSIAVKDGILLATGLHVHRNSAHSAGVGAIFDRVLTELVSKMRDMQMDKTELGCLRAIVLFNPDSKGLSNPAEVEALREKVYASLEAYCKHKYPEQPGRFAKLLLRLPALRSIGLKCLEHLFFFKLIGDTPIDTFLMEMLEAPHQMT
Chain of Peroxisome proliferator-activated receptor gamma (Homo sapiens) (P37231 whole entry, looked up): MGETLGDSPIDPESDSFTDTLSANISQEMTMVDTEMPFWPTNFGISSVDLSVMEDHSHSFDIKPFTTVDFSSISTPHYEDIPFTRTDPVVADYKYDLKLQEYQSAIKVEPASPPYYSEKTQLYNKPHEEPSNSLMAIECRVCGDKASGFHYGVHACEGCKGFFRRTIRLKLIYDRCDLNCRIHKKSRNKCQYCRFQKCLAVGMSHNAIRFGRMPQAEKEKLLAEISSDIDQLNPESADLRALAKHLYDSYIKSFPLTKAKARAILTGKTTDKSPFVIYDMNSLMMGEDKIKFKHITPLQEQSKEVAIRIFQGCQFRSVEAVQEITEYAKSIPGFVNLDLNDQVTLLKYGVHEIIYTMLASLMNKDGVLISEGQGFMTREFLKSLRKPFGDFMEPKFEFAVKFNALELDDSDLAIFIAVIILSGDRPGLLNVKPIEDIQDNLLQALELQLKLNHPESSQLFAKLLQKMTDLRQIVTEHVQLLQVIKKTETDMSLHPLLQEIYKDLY
Chain of rat Serotonin Transporter (SERT), Slc6a4 (gene 25553) (P31652 whole entry, looked up): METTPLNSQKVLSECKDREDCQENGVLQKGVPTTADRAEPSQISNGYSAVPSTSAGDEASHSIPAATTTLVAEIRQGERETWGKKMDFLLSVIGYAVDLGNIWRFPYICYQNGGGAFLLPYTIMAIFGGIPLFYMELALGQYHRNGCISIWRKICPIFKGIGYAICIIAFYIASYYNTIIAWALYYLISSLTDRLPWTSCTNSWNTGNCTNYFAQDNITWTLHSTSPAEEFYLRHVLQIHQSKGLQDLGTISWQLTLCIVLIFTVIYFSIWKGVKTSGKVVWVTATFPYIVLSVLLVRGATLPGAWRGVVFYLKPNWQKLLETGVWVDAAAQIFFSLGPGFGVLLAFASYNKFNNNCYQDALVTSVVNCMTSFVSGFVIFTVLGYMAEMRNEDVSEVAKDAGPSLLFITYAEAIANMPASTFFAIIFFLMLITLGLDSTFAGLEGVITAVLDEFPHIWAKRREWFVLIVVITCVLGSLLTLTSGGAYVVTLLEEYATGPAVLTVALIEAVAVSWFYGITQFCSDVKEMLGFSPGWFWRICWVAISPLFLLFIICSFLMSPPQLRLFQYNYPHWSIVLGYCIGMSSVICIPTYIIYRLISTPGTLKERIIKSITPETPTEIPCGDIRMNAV
Chain of Bile acid receptor (Homo sapiens) (Q96RI1 whole entry, looked up, the tested form may be a part): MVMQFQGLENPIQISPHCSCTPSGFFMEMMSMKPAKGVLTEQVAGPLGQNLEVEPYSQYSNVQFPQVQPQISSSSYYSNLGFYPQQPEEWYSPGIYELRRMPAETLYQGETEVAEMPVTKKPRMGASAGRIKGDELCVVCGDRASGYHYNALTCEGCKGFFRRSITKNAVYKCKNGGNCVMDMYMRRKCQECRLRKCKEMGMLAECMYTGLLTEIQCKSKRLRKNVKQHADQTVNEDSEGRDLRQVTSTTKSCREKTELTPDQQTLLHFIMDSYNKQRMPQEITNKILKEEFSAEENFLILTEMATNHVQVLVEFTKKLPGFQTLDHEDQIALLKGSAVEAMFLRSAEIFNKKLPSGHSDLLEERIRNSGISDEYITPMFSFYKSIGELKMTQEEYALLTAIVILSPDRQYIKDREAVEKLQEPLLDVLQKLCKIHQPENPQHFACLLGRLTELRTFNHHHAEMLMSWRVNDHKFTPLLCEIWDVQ
Chain of human Dopamine Transporter (DAT), SLC6A3 (gene 6531) (Q01959 whole entry, looked up): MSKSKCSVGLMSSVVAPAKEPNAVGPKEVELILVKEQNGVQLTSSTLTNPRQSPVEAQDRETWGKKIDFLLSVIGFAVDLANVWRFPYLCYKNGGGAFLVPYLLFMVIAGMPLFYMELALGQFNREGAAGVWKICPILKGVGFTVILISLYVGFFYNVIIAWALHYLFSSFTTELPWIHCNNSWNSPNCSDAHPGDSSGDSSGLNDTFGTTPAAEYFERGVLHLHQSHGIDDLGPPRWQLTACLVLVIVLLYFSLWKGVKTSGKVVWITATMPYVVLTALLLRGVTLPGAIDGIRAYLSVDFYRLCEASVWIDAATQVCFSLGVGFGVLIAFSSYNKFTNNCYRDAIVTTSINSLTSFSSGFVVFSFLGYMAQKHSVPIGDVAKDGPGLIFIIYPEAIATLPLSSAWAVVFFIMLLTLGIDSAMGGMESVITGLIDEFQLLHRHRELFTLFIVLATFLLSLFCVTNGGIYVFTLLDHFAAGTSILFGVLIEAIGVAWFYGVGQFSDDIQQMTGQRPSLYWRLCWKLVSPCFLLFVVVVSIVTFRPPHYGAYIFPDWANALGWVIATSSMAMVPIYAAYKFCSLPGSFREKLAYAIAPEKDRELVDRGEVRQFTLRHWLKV
Chain of Estrogen receptor beta (Homo sapiens) (Q92731 whole entry, looked up, the tested form may be a part): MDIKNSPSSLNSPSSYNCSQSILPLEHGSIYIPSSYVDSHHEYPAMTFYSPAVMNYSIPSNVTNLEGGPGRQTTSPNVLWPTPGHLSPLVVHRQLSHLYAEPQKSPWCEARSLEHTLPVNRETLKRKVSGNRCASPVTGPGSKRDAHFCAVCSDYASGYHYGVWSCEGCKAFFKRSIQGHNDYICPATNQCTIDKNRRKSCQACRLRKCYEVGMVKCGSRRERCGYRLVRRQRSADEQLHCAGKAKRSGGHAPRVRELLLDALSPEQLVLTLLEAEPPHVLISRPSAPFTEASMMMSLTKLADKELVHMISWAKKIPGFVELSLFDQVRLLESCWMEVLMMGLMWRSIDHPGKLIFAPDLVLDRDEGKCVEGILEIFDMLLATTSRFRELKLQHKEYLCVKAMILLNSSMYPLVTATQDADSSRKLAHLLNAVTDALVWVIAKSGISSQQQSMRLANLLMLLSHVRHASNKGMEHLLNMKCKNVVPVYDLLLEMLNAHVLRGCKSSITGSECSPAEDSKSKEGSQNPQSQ
Chain of Estrogen receptor (Homo sapiens) (P03372 whole entry, looked up): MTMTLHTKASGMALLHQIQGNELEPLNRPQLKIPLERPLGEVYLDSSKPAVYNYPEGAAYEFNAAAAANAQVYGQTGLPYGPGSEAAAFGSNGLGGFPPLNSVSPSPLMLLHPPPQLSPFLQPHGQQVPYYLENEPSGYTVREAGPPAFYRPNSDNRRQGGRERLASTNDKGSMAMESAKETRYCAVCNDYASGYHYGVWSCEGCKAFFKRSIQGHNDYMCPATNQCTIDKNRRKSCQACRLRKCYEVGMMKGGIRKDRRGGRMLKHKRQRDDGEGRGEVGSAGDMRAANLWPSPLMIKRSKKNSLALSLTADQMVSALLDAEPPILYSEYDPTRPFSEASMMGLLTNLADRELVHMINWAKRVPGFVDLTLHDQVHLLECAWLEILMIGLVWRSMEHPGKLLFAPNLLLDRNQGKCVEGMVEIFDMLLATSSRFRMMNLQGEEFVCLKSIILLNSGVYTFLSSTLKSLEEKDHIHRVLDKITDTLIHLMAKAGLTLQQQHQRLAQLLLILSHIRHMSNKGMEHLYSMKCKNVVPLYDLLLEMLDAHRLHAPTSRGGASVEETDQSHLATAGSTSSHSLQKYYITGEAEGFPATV
Chain of Agonist Androgen Response Element (ARE), AR (gene 367) (P10275 whole entry, looked up): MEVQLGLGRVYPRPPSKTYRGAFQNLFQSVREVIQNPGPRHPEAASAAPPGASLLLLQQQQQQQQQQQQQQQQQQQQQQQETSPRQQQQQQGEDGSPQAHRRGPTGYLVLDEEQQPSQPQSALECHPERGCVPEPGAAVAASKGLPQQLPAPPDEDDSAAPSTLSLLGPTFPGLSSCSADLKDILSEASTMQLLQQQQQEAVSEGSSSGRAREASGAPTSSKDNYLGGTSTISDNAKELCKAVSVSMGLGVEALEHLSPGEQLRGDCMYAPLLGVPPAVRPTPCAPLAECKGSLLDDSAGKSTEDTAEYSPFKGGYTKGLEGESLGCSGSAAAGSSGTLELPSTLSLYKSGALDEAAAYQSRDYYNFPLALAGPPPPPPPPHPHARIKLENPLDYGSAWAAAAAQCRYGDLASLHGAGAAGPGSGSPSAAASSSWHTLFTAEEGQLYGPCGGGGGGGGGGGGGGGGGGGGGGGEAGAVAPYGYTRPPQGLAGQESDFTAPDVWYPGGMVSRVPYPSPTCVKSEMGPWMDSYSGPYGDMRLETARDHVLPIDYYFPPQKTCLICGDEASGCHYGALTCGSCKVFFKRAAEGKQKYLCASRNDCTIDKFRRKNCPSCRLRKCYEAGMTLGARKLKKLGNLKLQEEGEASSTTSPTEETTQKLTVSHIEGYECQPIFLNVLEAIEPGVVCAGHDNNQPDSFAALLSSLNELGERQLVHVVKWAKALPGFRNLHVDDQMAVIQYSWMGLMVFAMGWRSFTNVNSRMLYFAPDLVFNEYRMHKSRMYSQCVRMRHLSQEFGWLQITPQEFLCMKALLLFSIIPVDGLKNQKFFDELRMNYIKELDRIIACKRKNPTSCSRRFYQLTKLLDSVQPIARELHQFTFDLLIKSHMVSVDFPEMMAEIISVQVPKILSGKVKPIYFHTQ

As to `CCCCOC(=O)[C@@H](C)Oc1ccc(Oc2ccc(C#N)cc2F)cc1`, the result in experiment [1], in experiment [2], in experiment [3], in experiment [4], in [5] and in experiment [6] was inactive. Moreover, the result in experiment [7] and in experiment [8] was inactive. Moreover, in experiment [5], the AC50 is 13.5 µM (active).

On to `CCCOCC(=Nc1ccc(Cl)cc1C(F)(F)F)n1ccnc1`, for which the concentration at half-maximal activity (AC50) is 10.2 µM (active) in experiment [1], 11.2 µM (active) in [11], 0.377 µM (active) in experiment [13] and 0.147 µM (active) in experiment [14]. Besides, the outcome in experiment [9], in experiment [10], in experiment [2], in [7], in experiment [8] and in experiment [12] was inactive. Besides, in experiment [15], the compound was called inactive.

Regarding `CCCSP(=O)(OCC)SCCC`, the compound was classed as inactive in experiment [16], in experiment [2], in experiment [17], in experiment [11], in [5] and in experiment [6]. Besides, the result in experiment [7], in experiment [8], in experiment [12], in experiment [13], in [14] and in experiment [18] was inactive. The result in experiment [15] was inactive.

Regarding `C=C(C)[C@H]1Cc2c(ccc3c2O[C@@H]2COc4cc(OC)c(OC)cc4[C@@H]2C3=O)O1`, the compound was classed as inactive in [1], in experiment [6], in [7] and in experiment [8]. Also, the half-maximal activity concentration (AC50) is 12.7 µM (active) in [17]; 9.92 µM (active) in [11]; 16 µM (active) and 12.6 µM (active) in [5]; 22.2 µM (active) in experiment [6].

Turning to `CCOC(=O)COc1cc(-c2nn(C)c(OC(F)F)c2Cl)c(F)cc1Cl`, the compound was called inactive in [16], in experiment [5], in [6], in [7], in [8] and in [12]. The compound was called inactive in [13], in [14], in experiment [18] and in experiment [15].

As for `CC(C)N(C(=O)SCC(Cl)=C(Cl)Cl)C(C)C`, the AC50 in [1] was 7.84 µM (active); in experiment [17] it was 21.9 µM (active); in [11], 80.5 µM (active); in experiment [5] it was 74.3 µM (active) and 85 µM (active); in experiment [6], 77.9 µM (active). The outcome in experiment [9], in experiment [2] and in [6] was inactive.

`CC1(C(=O)Nc2ccc(O)c(Cl)c2Cl)CCCCC1`: the AC50 was 4.68 µM (active) in experiment [1], 20.6 µM (active) in experiment [2], 7.52 µM (active) in experiment [13] and 9.28 µM (active) in experiment [14]. The call in [17], in experiment [11], in experiment [5], in experiment [6], in experiment [7] and in experiment [8] was inactive.

In the case of `CCOP(=S)(OCC)Oc1ccc([N+](=O)[O-])cc1`, the figures for the AC50 in experiment [9], in experiment [12] and in experiment [14] were 8.93 µM (active), 2.57 µM (active) and 0.39 µM (active), respectively. Besides, the compound was called inactive in experiment [5], in experiment [6], in experiment [7], in experiment [8], in experiment [13] and in [15].

Consider `CSc1nnc(C(C)(C)C)c(=O)n1N`, for which the result in experiment [1], in [2], in experiment [17], in experiment [11], in experiment [5] and in [6] was inactive. Moreover, the outcome in [12], in experiment [13], in experiment [14] and in experiment [15] was inactive.
